Records with an inconclusive call do not appear. Active and inactive are the calls of the source. Unless noted, calls come from the whole dose curve; as a rule, active = well fitted curve in the direction sought with a large enough effect; inconclusive = small, poorly fitted or top-dose-only effect, or another doubt; inactive = no such curve, though single readings can be large; an effect the other way counts as inactive or inconclusive.
How the values were obtained:
UISO = assay: qHTS assay to identify novel small-molecules to repurpose for Merkel cell carcinoma treatment (AID 1296009); conditions: MCC and control cell lines, CellTiter-Glo viability, 72 h; series mostly up to 46 µM; note: % is set by controls: 0 for no effect and ±100 for the full control effect; nearly all actives have a fitted effect of over 60% in size
In short: (§1)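 72 hr, 37 degree celsius; NPC 8-pt / MIPE 11-pt dose response; compound pinned in DMSO; CellTiter-Glo, 10 min RT, luminescence; normalized to no-cell and DMSO controls.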

WaGa = assay: as above; conditions: MCC and control cell lines, CellTiter-Glo viability, 72 h; series mostly up to 46 µM
In short: as §1

C33A = assay: Primary qHTS to identify gynecologic anti-cancer compounds using libraries of approved drugs and bioactive compounds (AID 1345084); conditions: Gynecologic cancer cell panel viability, ATPlite luminescence, 48 h; series mostly up to 57.5 µM; note: % is set by controls: 0 for no effect and ±100 for the full control effect; nearly all actives have a fitted effect of over 55% in size
In short: (§2)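 Cells, 1,000 per well, plated 16 h, then exposed 48 h at 37 C to compounds. Viability by ATPlite luminescence after 15 min at room temperature.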

CAOV3 = assay: as above; conditions: Gynecologic cancer cell panel viability, ATPlite luminescence, 48 h; series mostly up to 57.5 µM
In short: as §2

CASKI = assay: as above; conditions: Gynecologic cancer cell panel viability, ATPlite luminescence, 48 h; series mostly up to 57.5 µM
In short: as §2

Es-2 = assay: as above; conditions: Gynecologic cancer cell panel viability, ATPlite luminescence, 48 h; series mostly up to 57.5 µM
In short: as §2

HeLa = assay: as above; conditions: Gynecologic cancer cell panel viability, ATPlite luminescence, 48 h; series mostly up to 57.5 µM
In short: as §2

Hek293T = assay: as above; conditions: Gynecologic cancer cell panel viability, ATPlite luminescence, 48 h, control line for the selectivity index; series mostly up to 57.5 µM
In short: as §2

JEG-3 = assay: as above; conditions: Gynecologic cancer cell panel viability, ATPlite luminescence, 48 h; series mostly up to 57.5 µM
In short: as §2

OV90 = assay: as above; conditions: Gynecologic cancer cell panel viability, ATPlite luminescence, 48 h; series mostly up to 57.5 µM
In short: as §2

PA-1 = assay: as above; conditions: Gynecologic cancer cell panel viability, ATPlite luminescence, 48 h; series mostly up to 57.5 µM
In short: as §2

SKOV3 = assay: as above; conditions: Gynecologic cancer cell panel viability, ATPlite luminescence, 48 h; series mostly up to 57.5 µM
In short: as §2

Tov-21-G = assay: as above; conditions: Gynecologic cancer cell panel viability, ATPlite luminescence, 48 h; series mostly up to 57.5 µM
In short: as §2

Tov112D = assay: as above; conditions: Gynecologic cancer cell panel viability, ATPlite luminescence, 48 h; series mostly up to 57.5 µM
In short: as §2

[1] = Drug repurposing screens with cells derived from glioblastoma tumor samples (AID 1345199); conditions: GBM patient neurospheres viability, ATP luminescence, 48 h; note: nearly all actives have a fitted effect of over 40% in size; note: potency is the fitted concentration of half-maximal effect; for activity, negative = cell killing: % is set by controls: 0 for no effect and ±100 for the full control effect
In short: (§3)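 Four patient lines of CD133+ GBM neurospheres were screened at several concentrations; hits were retested in those lines plus three slower-growing GBM lines, using 48-hour treatment and ATP-based viability.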

astro = assay: as above; conditions: viability, ATP luminescence, 48 h; series mostly up to 45.9 µM
In short: as §3

[2] = molecular target: Nuclear receptor subfamily 1 group I member 2 (Rattus norvegicus) (UniProt Q9R1A7); assay: qHTS assay for small molecule activators of the rat pregnane X receptor (rPXR) signaling pathway (AID 651751; call rule not given here; note: 0% is about no effect); conditions: rPXR reporter cells, luciferase (One-Glo), 24 h
[3] = qHTS assay for small molecule activators of the human pregnane X receptor (PXR) signaling pathway (AID 720659; call rule not given here; note: 0% is about no effect)
[4] = at 45.9 µM (top of the series), tumour line B

Chain of Nuclear receptor subfamily 1 group I member 2 (Rattus norvegicus) (Q9R1A7 whole entry, looked up): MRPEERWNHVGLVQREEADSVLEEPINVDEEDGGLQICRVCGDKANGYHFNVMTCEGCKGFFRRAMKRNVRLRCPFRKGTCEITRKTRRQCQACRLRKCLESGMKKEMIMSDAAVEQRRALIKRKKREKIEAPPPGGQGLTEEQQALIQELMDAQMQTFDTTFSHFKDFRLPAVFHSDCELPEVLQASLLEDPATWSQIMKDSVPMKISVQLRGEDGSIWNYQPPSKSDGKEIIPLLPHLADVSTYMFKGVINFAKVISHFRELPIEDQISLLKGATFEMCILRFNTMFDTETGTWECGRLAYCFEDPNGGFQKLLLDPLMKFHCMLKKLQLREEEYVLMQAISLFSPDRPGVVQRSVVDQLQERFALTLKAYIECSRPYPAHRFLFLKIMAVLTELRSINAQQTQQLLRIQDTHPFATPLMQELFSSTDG

O=P1(NCCCl)OCCCN1CCCl (configuration not stated)
inactive: Potency (UISO) | Potency (WaGa) | Potency (C33A) | Potency (CAOV3) | Potency (CASKI) | Potency (Es-2) | Potency (HeLa) | Potency (Hek293T) | Potency (JEG-3) | Potency (OV90) | Potency (PA-1) | Potency (SKOV3) | Potency (Tov-21-G) | Potency (Tov112D) | activity, negative = cell killing ([1]; at 21.2 µM (top of the series), tumour line B) -10.6% | activity, negative = cell killing ([1]; at 21.2 µM (top of the series), tumour line D) -4.8% | activity, negative = cell killing ([1]; at 21.3 µM (top of the series), tumour line A) -27.9% | Potency (astro)

c1ccc(C2CC2)c(OCC2=NCCN2)c1
active: Potency ([1]; tumour line A) 11.2 µM
inactive: Potency (UISO) | Potency (WaGa) | Potency (C33A) | Potency (CAOV3) | Potency (CASKI) | Potency (Es-2) | Potency (HeLa) | Potency (Hek293T) | Potency (JEG-3) | Potency (OV90) | Potency (SKOV3) | Potency (Tov-21-G) | Potency (Tov112D) | activity, negative = cell killing [1, 4] -20.7% | activity, negative = cell killing ([1]; at 45.9 µM (top of the series), tumour line D) -19.1% | Potency (astro)

O=c1oc2ccccc2c(O)c1C(CC(O)c1ccc(-c2ccc(Br)cc2)cc1)c1ccccc1 (configuration not stated)
inactive: Potency (UISO) | Potency (WaGa) | Potency (C33A) | Potency (CAOV3) | Potency (CASKI) | Potency (Es-2) | Potency (HeLa) | Potency (Hek293T) | Potency (JEG-3) | Potency (OV90) | Potency (PA-1) | Potency (SKOV3) | Potency (Tov-21-G) | Potency (Tov112D) | activity, negative = cell killing [1, 4] -19.7% | max response [2] -13.3% | outcome [3]

Reference: PubChem BioAssay (NCATS)
